# About 1,100 (79%) of roughly 1,400 compounds were called active.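 The calls were made as follows: active = fitted half-maximal concentration of a falling signal no higher than twice the top valid dose in every test run; inconclusive = runs disagree, or flat partial inhibition, or poor fit; inactive = every run inactive: flat, wrong direction, or potency beyond limit.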 So high a share suggests a set chosen from earlier hits. Not all results are given here. Potency and affinity values are given separately.
# Assay: inhibitors of clade B AD8 Env fusion, dose response, cell-based, cherry-pick (AID 652062)
# Conditions: HeLa-AD8 Env / CEM-CCR5 cell fusion, luciferase; at 35 µM (top of the series) unless noted
row,Compound,"activity change, negative = inhibition"
1,COc1cccc(S(=O)(=O)N[C@H]2CC[C@H](CC(=O)NCc3ccncc3)O[C@@H]2CO)c1,30.8%
2,Cc1ccc2c(c1)C(=C(C#N)C#N)CCN2,85.1%
3,C[C@H]1CN([C@@H](C)CO)S(=O)(=O)c2ccc(-c3cccc(C#N)c3)cc2O[C@H]1CN(C)Cc1cccc(F)c1,4.15%
4,C[C@@H]1CN([C@H](C)CO)S(=O)(=O)c2ccc(-c3ccccc3)cc2O[C@@H]1CN(C)Cc1ccccc1,-17.9%
5,C[C@H]1CN([C@@H](C)CO)S(=O)(=O)c2ccc(-c3ccc(F)cc3)cc2O[C@H]1CN(C)Cc1cccc(F)c1,-95%
6,COc1cc(-c2cc(OC)c(O)c(OC)c2)cc(OC)c1O,27.9%
7,CCc1nc(N2CCCCC2)c2oc3ccccc3c2n1,16.4%
8,CCc1nc(N2CCCCC2C)c2oc3ccccc3c2n1 (stereo not drawn),131%
9,C=CCN1C(=S)CC(c2ccccc2)=Nc2ccccc21,1.53%
10,C[C@@H]1CN([C@@H](C)CO)S(=O)(=O)c2ccc(C3=CCCC3)cc2O[C@@H]1CN(C)C(=O)C1CCOCC1,50.5%
11,C[C@H](CO)N1C[C@H](C)[C@@H](CN(C)Cc2ccncc2)Oc2cc(C3=CCCCC3)ccc2S1(=O)=O,57.2% [at 15 µM]
12,COc1ccc(Nc2ncc(C(=O)N3CCN(c4ccc(F)cc4)CC3)c3ccccc23)cc1,0.701%
13,COc1ccc2[nH]c3c(N4CCC(O)(c5cccc(C(F)(F)F)c5)CC4)ncnc3c2c1,-33.8%
14,Cc1noc(C)c1S(=O)(=O)Nc1cccc2c1O[C@H](CN(C)Cc1ccc(C(F)(F)F)cc1)[C@H](C)CN([C@H](C)CO)C2=O,36.8%
15,C[C@@H]1CN([C@@H](C)CO)C(=O)c2cccc(NS(=O)(=O)c3ccc(F)cc3)c2O[C@@H]1CN(C)Cc1ccc(C(F)(F)F)cc1,-35.8%
16,C[C@@H]1CN([C@H](C)CO)C(=O)c2cccc(NS(=O)(=O)c3ccc(F)cc3)c2O[C@@H]1CN(C)Cc1ccc(C(F)(F)F)cc1,-28.7%
17,COc1ccc(CCNC(=O)COC(=O)c2cccn2C)cc1,-11.1%
18,O=S(=O)(NCC[C@H]1CC[C@H](NS(=O)(=O)c2ccccc2Cl)[C@H](CO)O1)c1ccc(Cl)cc1,67.6% [at 30 µM]
19,O=S(=O)(NCC[C@@H]1CC[C@@H](NS(=O)(=O)c2ccccc2Cl)[C@H](CO)O1)c1ccc(Cl)cc1,68.7%
20,Cc1ccc2c(C)nc(Nc3nc(CSc4nnnn4-c4ccccc4)cc(=O)[nH]3)nc2c1,-21.8%
21,C=CCOc1c(Br)cc(CNc2ccc(NC(=O)C(C)C)c(OC)c2)cc1OC,129%
22,CC(NC(=O)c1ccccc1NC(=O)CN1CCc2ccccc2C1)c1ccccc1 (stereo not drawn),-3.06%
23,Cc1ccc(NC(=O)c2ccc(OCC3CCCO3)cc2)cc1Cl (stereo not drawn),-7.89%
24,O=C1c2cccnc2C(Nc2ccc(S(=O)(=O)N3CCCCCC3)cc2)N1Cc1ccccc1 (stereo not drawn),-20.4%
25,O=C1c2cccnc2C(Nc2ccc(S(=O)(=O)N3CCCCC3)cc2)N1Cc1ccccc1 (stereo not drawn),6.27%
26,CCCc1cc(C(=O)NCc2ccc(OC)cc2)no1,14.3%

row,Compound,"activity change, negative = inhibition"
1,Cc1noc(C)c1S(=O)(=O)N(C)C[C@H]1Oc2ccc(NC(=O)Nc3ccccc3)cc2CC(=O)N([C@H](C)CO)C[C@H]1C,14.5%
2,CCNC(=O)C[C@@H]1CC[C@@H]2[C@H](COC[C@@H](O)CN2C(=O)c2ccccn2)O1,66.2%
3,CC(C)NC(=O)N(C)C[C@@H]1Oc2ccc(NC(=O)C3CC3)cc2CC(=O)N([C@H](C)CO)C[C@H]1C,-3.87%
4,CC(C)NC(=O)N(C)C[C@@H]1Oc2ccc(NC(=O)C3CC3)cc2CC(=O)N([C@@H](C)CO)C[C@@H]1C,-3.66%
5,Nc1ncn([C@H]2C[C@H](O)[C@@H](CO)O2)c(=O)n1,8.34%
6,C[C@@H]1CN([C@@H](C)CO)S(=O)(=O)c2ccc(-c3ccccc3)cc2O[C@H]1CN(C)S(C)(=O)=O,54.4%
7,Nc1nc2c(ncn2[C@@H]2O[C@H](C(=O)NCC(c3ccccc3)c3ccccc3)[C@@H](O)[C@H]2O)c(=O)[nH]1,19.5%
8,C[C@@H]1CN([C@H](C)CO)C(=O)c2cccc(NS(=O)(=O)c3cn(C)cn3)c2O[C@H]1CN(C)C(=O)Nc1ccc(F)cc1,0.184%
9,CCN(CCn1cccn1)C(=O)CC1C(=O)NCCN1CCc1ccccc1 (stereo not drawn),27.6%
10,O=C(CC1C(=O)NCCN1Cc1cccc(F)c1)NC1CCCCC1 (stereo not drawn),73.6%
11,CCCCNC(=O)C[C@H]1C[C@@]2(C(=O)OC)C(=C[C@H](C(C)(C)C)O[C@@H]2C)N(Cc2ccc3c(c2)OCO3)C1=O,26.7%
12,Cc1ccc2c(c1)c1c3n2CCN(CC(N)=O)C3CCC1 (stereo not drawn),38.7%
13,Cc1ccc(-n2ncc3c(N4CCN(c5ccccc5)CC4)ncnc32)c(C)c1,-35.1%
14,Cc1ccc(Cn2ncc3c(N4CCN(c5ccc(C)cc5)CC4)ncnc32)cc1,-19.9%
15,COc1ccc(NS(=O)(=O)c2cccc(C(=O)NNC(=O)CNC(=O)c3ccc(C)cc3)c2)cc1,3.44%
16,CCOC(=O)[C@]12CCC=C1N(Cc1ccc3c(c1)OCO3)C(=O)[C@H](CC(=O)NCC13CC4CC(CC(C4)C1)C3)C2,17.3% [at 16 µM]
17,COC(=O)[C@]12CCCCC=C1N(Cc1ccco1)C(=O)[C@H](CC(=O)NCCc1ccccc1OC)C2,99.6%
18,C[C@@H]1CN([C@H](C)CO)C(=O)c2cc(NC(=O)Nc3ccccc3)ccc2O[C@@H]1CN(C)S(=O)(=O)c1ccccc1,138%
19,CCOC(=O)[C@@H]1[C@H]2COc3cc(OC)ccc3[C@H]2N2C(=O)N(c3cccc(F)c3)C(=O)[C@@]12C,236%
20,C[C@H]1CN([C@@H](C)CO)C(=O)c2cccc(NC(=O)Nc3ccc(C(F)(F)F)cc3)c2O[C@H]1CN(C)S(=O)(=O)c1ccccc1,-14.4%
21,CCN(CC)S(=O)(=O)c1ccc(NC(=O)Nc2cccc(C(F)(F)F)c2)cc1,-121%
22,CCc1nnc(NC(=O)[C@@H](NC(=O)c2cccc(S(=O)(=O)N(CC)CC)c2)C(C)C)s1,52.6%
23,O=C(NCc1ccco1)c1ccc(Cn2c(=O)c3ccccc3n(Cc3cccc(F)c3)c2=O)cc1,15.9%
24,CCCCCn1c(C(C)NC(=O)CCC)nc2ccccc21 (stereo not drawn),-19.3%
25,COc1cc2c(c(OC)c1OC)[C@@]1(c3ccccc3)CCCC[C@H]1[C@@H]2NC(=O)C(F)(F)F,-28.2%
26,Cc1ccc(NS(=O)(=O)c2cc(C(=O)N(C)C3CCN(C)CC3)ccc2Cl)cc1Cl,81.1%

row,Compound,"activity change, negative = inhibition"
1,CCN(c1nc(N)c(C(=O)N=C(N)N)nc1Cl)C(C)C,-8.55%
2,Cc1[nH]c2ccccc2c1/C=N\NC(=O)c1ccccc1Cl,8.5%
3,CN1CCc2ccccc2Cc2[nH]c3ccccc3c2CC1,-17.8%
4,CC(C)OCCCn1c(=S)[nH]c2ccc(N3CCOCC3)cc2c1=O,-27.3%
5,O=C(NCc1ccccc1)[C@@H]1CCCN1C(=O)[C@@H]1CCCN1C(=O)c1cccc2ccccc12,-3.32%
6,Cc1cc(C(=O)N2CCC(C(=O)O)CC2)c(C(F)(F)F)o1,-10.2%
7,C[C@@H]1CN([C@@H](C)CO)C(=O)c2cc(NC(=O)c3ccncc3)ccc2O[C@@H]1CN(C)Cc1ccncc1,34.4%
8,C[C@@H]1CN([C@@H](C)CO)C(=O)c2cc(NC(=O)c3ccncc3)ccc2O[C@H]1CN(C)Cc1ccncc1,56.3%
9,COc1ccc(CN(C)C[C@@H]2Oc3ccc(NC(=O)Nc4ccc(OC)cc4)cc3C(=O)N([C@H](C)CO)C[C@@H]2C)cc1,64%
10,C[C@@H]1CN([C@@H](C)CO)C(=O)c2cc(NC(=O)c3ccccc3)ccc2O[C@@H](C)CCCCO[C@H]1CN(C)Cc1ccc(C(=O)O)cc1,52.2%
11,O=c1[nH]c(=O)n([C@H]2C[C@H](O)[C@@H](CO)O2)cc1F,-10.2%
12,Cc1cc(C)nc(/N=C(\N)Nc2ccc(CC(=O)OC(C)C)cc2)n1,39.8%
13,C[C@@]12C(=O)N(Cc3ccc(F)cc3)CC(=O)N1[C@H]1c3cc(Cl)ccc3OC[C@@H]1[C@@H]2c1ccccc1,19.5%
14,CN(C[C@H](Cc1ccccc1)N(C[C@H](c1ccccc1)N(CCc1ccccc1)N=O)N=O)N=O,-5.55%
15,C[C@@H]1CN([C@@H](C)CO)C(=O)c2cc(NS(=O)(=O)c3ccccc3)ccc2O[C@H]1CN(C)Cc1ccc(Oc2ccccc2)cc1,132%
16,Cc1ccc(S(=O)(=O)Nc2ccc3c(c2)CC(=O)N([C@@H](C)CO)C[C@H](C)[C@@H](CN(C)Cc2ccc(-c4ccccc4)cc2)O3)cc1,215% [at 18 µM]
17,Cc1ccc(S(=O)(=O)Nc2ccc3c(c2)C(=O)N([C@H](C)CO)C[C@@H](C)[C@H](CN(C)S(=O)(=O)c2ccc(F)cc2)O3)cc1,-22.9% [at 16 µM]
18,O=C(C1CCCCC1)N1CCCC(c2nc3c(nnn3Cc3ccccc3)c(=O)[nH]2)C1 (stereo not drawn),-8.09% [at 16 µM]
19,C[C@H](CO)N1C[C@H](C)[C@H](CN(C)S(=O)(=O)c2ccccc2)Oc2ccc(NS(=O)(=O)c3ccc(F)cc3)cc2CC1=O,10.2%
20,Cc1ccc(S(=O)(=O)N(C)C[C@@H]2Oc3ccc(NS(=O)(=O)c4c(C)noc4C)cc3CC(=O)N([C@H](C)CO)C[C@@H]2C)cc1,-10.8%
21,C[C@H](CO)N1C[C@H](C)[C@@H](CN(C)S(=O)(=O)c2ccc(F)cc2)Oc2ccc(NS(=O)(=O)c3cn(C)cn3)cc2CC1=O,35.3%
22,CCNc1ncnc2c1cnn2C1CCCO1 (stereo not drawn),-11.7%
23,C[C@@H]1CN([C@@H](C)CO)C(=O)Cc2cc(NC(=O)NC3CCCCC3)ccc2O[C@@H]1CN(C)S(=O)(=O)c1ccc(Cl)cc1,-18.9%
24,O=C(Nc1cccc(F)c1)N[C@H]1CC[C@@H](CCNS(=O)(=O)c2cccc(Cl)c2)O[C@H]1CO,15.8%
25,CCS(=O)(=O)N[C@H]1CC[C@@H](CC(=O)NCc2ccc(Cl)cc2)O[C@@H]1CO,46.4%
26,COc1cccc(CNC(=O)C[C@@H]2C=C[C@H](NC(=O)C3CCC3)[C@H](CO)O2)c1,64%

# — PubChem BioAssay AID652062 (Broad Institute, 2013)
